Reference: PubChem BioAssay AID1159580 (chemical genetic matrix, 2015)
Out of some 5,500 compounds screened, about 2,000 (36%) were called active. Another 18% or so got no clear call; they are omitted. No stated cut-off is given here; in the data, active means normalized growth mostly below about 0.91 (no sharp cut-off); inconclusive means no clear call, values can overlap the other calls; inactive means mostly above about 0.92. Some of the results follow.

Assay: chemical genetic growth profiling, strain panel (AID 1159580);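 further: tested at 20 µM; growth read once vehicle control cultures reached saturation at 30 °C; 1 = growth at the plate median or of vehicle wells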
Conditions: growth OD

Measured: normalized growth

CN[C@@H]1[C@@H](O[C@H]2O[C@H](CO)[C@@H](N)[C@H](O)[C@H]2O)O[C@H]2C[C@@H](N)[C@H](O[C@H]3[C@H](O)[C@@H](O)[C@H](N)C[C@@H]3N)O[C@@H]2[C@@H]1O
inactive: S. cerevisiae deletion strains, locus YKL009W, strain mrt4, stronger effect = lower value 0.996 | S. cerevisiae deletion strains, locus YKL068W, stronger effect = lower value 1.01 | S. cerevisiae deletion strains, locus YKL085W, strain MDH1 (second series), stronger effect = lower value 0.982 | S. cerevisiae deletion strains, locus YKL085W, strain MDH1, stronger effect = lower value 0.982 | S. cerevisiae deletion strains, locus YKL160W, strain elf1, stronger effect = lower value 1.01 | S. cerevisiae deletion strains, locus YKL190W, strain CNB1, stronger effect = lower value 1 | S. cerevisiae deletion strains, locus YKR001C, strain vps1, stronger effect = lower value 0.989 | S. cerevisiae deletion strains, locus YKR026C, strain gcn3, stronger effect = lower value 1 | S. cerevisiae deletion strains, locus YKR091W, strain srl3, stronger effect = lower value 1 | S. cerevisiae deletion strains, locus YLL001W, strain dnm1, stronger effect = lower value 1.02 | S. cerevisiae deletion strains, locus YLL026W, stronger effect = lower value 1.01 | S. cerevisiae deletion strains, locus YLL041C, strain sdh2, stronger effect = lower value 0.997 | S. cerevisiae deletion strains, locus YLR027C, strain aat2, stronger effect = lower value 1.01 | S. cerevisiae deletion strains, locus YLR039C, strain RIC1, stronger effect = lower value 1.07 | S. cerevisiae deletion strains, locus YLR058C, strain SHM2, stronger effect = lower value 1.01 | S. cerevisiae deletion strains, locus YLR102C, strain apc9, stronger effect = lower value 1.01 | S. cerevisiae deletion strains, locus YLR113W, strain HOG1, stronger effect = lower value 0.939 | S. cerevisiae deletion strains, locus YLR221C, strain rsa3, stronger effect = lower value 1 | S. cerevisiae deletion strains, locus YLR258W, strain gsy2, stronger effect = lower value 1 | S. cerevisiae deletion strains, locus YLR262C, strain YPT6 (second series), stronger effect = lower value 1 | S. cerevisiae deletion strains, locus YLR262C, strain YPT6, stronger effect = lower value 1.05 | S. cerevisiae deletion strains, locus YLR268W, strain sec22, stronger effect = lower value 0.981 | S. cerevisiae deletion strains, locus YLR320W, strain mms22, stronger effect = lower value 0.991 | S. cerevisiae deletion strains, locus YLR330W, strain CHS5, stronger effect = lower value 1.01 | S. cerevisiae deletion strains, locus YLR342W, strain FKS1 (second series), stronger effect = lower value 1.07 | S. cerevisiae deletion strains, locus YLR342W, strain FKS1, stronger effect = lower value 1.02 | S. cerevisiae deletion strains, locus YLR357W, strain rsc2, stronger effect = lower value 0.996 | S. cerevisiae deletion strains, locus YLR370C, strain arc18, stronger effect = lower value 1.01 | S. cerevisiae deletion strains, locus YLR371W, strain rom2, stronger effect = lower value 1.01 | S. cerevisiae deletion strains, locus YLR384C, strain iki3, stronger effect = lower value 1 | S. cerevisiae deletion strains, locus YLR418C, strain cdc73, stronger effect = lower value 0.99 | S. cerevisiae deletion strains, locus YML016C, strain PPZ1, stronger effect = lower value 1 | S. cerevisiae deletion strains, locus YML032C, strain rad52, stronger effect = lower value 1.01 | S. cerevisiae deletion strains, locus YML120C, strain ndi1, stronger effect = lower value 1 | S. cerevisiae deletion strains, locus YML124C, strain tub3, stronger effect = lower value 0.995 | S. cerevisiae deletion strains, locus YMR058W, strain fet3, stronger effect = lower value 1.02 | S. cerevisiae deletion strains, locus YMR078C, strain ctf18, stronger effect = lower value 1.02 | S. cerevisiae deletion strains, locus YMR125W, strain sto1, stronger effect = lower value 0.988 | S. cerevisiae deletion strains, locus YMR129W, stronger effect = lower value 0.986 | S. cerevisiae deletion strains, locus YMR205C, strain PFK2, stronger effect = lower value 1.02 | S. cerevisiae deletion strains, locus YMR223W, strain ubp8, stronger effect = lower value 0.913 | S. cerevisiae deletion strains, locus YMR231W, strain pep5, stronger effect = lower value 1.01 | S. cerevisiae deletion strains, locus YMR263W, strain SAP30, stronger effect = lower value 0.991 | S. cerevisiae deletion strains, locus YMR307W, strain GAS1, stronger effect = lower value 1.03 | S. cerevisiae deletion strains, locus YNL067W, strain RPL9B, stronger effect = lower value 0.988 | S. cerevisiae deletion strains, locus YNL071W, strain lat1, stronger effect = lower value 0.995 | S. cerevisiae deletion strains, locus YNL128W, strain TEP1, stronger effect = lower value 1.03 | S. cerevisiae deletion strains, locus YNL153C, strain GIM3, stronger effect = lower value 0.98 | S. cerevisiae deletion strains, locus YNL183C, strain NPR1, stronger effect = lower value 0.916 | S. cerevisiae deletion strains, locus YNL209W, strain ssb2, stronger effect = lower value 0.996 | S. cerevisiae deletion strains, locus YNL233W, strain BNI4, stronger effect = lower value 1 | S. cerevisiae deletion strains, locus YNL248C, strain rpa49, stronger effect = lower value 0.999 | S. cerevisiae deletion strains, locus YNL250W, strain rad50, stronger effect = lower value 1.01 | S. cerevisiae deletion strains, locus YNL271C, strain bni1, stronger effect = lower value 0.997 | S. cerevisiae deletion strains, locus YNL298W, strain CLA4, stronger effect = lower value 1.01 | S. cerevisiae deletion strains, locus YNL307C, strain MCK1, stronger effect = lower value 1.02 | S. cerevisiae deletion strains, locus YNL322C, strain KRE1 (second series), stronger effect = lower value 1 | S. cerevisiae deletion strains, locus YNL322C, strain KRE1, stronger effect = lower value 1.01 | S. cerevisiae deletion strains, locus YNR049C, strain mso1, stronger effect = lower value 0.999 | S. cerevisiae deletion strains, locus YNR052C, strain pop2, stronger effect = lower value 0.996 | S. cerevisiae deletion strains, locus YOL006C, strain TOP1, stronger effect = lower value 1 | S. cerevisiae deletion strains, locus YOL012C, strain htz1 0.612 | S. cerevisiae deletion strains, locus YOL147C, strain pex11, stronger effect = lower value 1 | S. cerevisiae deletion strains, locus YOR001W, strain rrp6, stronger effect = lower value 1 | S. cerevisiae deletion strains, locus YOR061W, strain CKA2, stronger effect = lower value 1.01 | S. cerevisiae deletion strains, locus YOR069W, strain VPS5, stronger effect = lower value 1 | S. cerevisiae deletion strains, locus YOR070C, strain gyp1, stronger effect = lower value 1 | S. cerevisiae deletion strains, locus YOR080W, strain dia2, stronger effect = lower value 1.01 | S. cerevisiae deletion strains, locus YOR083W, strain WHI5, stronger effect = lower value 1.01 | S. cerevisiae deletion strains, locus YOR106W, strain vam3, stronger effect = lower value 1.01 | S. cerevisiae deletion strains, locus YOR136W, strain idh2, stronger effect = lower value 1.01 | S. cerevisiae deletion strains, locus YOR144C, strain elg1, stronger effect = lower value 1 | S. cerevisiae deletion strains, locus YOR184W, strain ser1, stronger effect = lower value 1.03 | S. cerevisiae deletion strains, locus YOR231W, strain MKK1, stronger effect = lower value 0.951 | S. cerevisiae deletion strains, locus YOR265W, strain rbl2, stronger effect = lower value 1.01 | S. cerevisiae deletion strains, locus YOR270C, strain vph1, stronger effect = lower value 1.2 | S. cerevisiae deletion strains, locus YOR290C, strain snf2, stronger effect = lower value 0.991 | S. cerevisiae deletion strains, locus YOR316C, strain cot1, stronger effect = lower value 1.01 | S. cerevisiae deletion strains, locus YPL051W, strain arl3, stronger effect = lower value 1.02 | S. cerevisiae deletion strains, locus YPL055C, strain LGE1, stronger effect = lower value 0.984 | S. cerevisiae deletion strains, locus YPL078C, strain atp4, stronger effect = lower value 1.03 | S. cerevisiae deletion strains, locus YPL106C, strain sse1, stronger effect = lower value 0.975 | S. cerevisiae deletion strains, locus YPL240C, strain hsp82, stronger effect = lower value 0.995 | S. cerevisiae deletion strains, locus YPL241C, strain CIN2, stronger effect = lower value 1 | S. cerevisiae deletion strains, locus YPL256C, strain CLN2, stronger effect = lower value 1.02 | S. cerevisiae deletion strains, locus YPR119W, strain clb2, stronger effect = lower value 1.01 | S. cerevisiae deletion strains, locus YPR141C, strain kar3, stronger effect = lower value 1 | S. cerevisiae deletion strains, locus YPR163C, strain tif3, stronger effect = lower value 1 | S. cerevisiae deletion strains, locus YPR167C, strain met16, stronger effect = lower value 0.991 | S. cerevisiae deletion strains, strain wtn01, stronger effect = lower value 0.988 | S. cerevisiae strains, strain wild type, stronger effect = lower value 1.02
